Most compounds without a hit are left out; they make up all but 7.6% or so of the library.
RORgamma inh = inhibitors of mouse ROR gamma transcriptional activity. Drosophila S2 Gal4-RORgamma UAS-luciferase reporter, 20 h. Potency, µM (series often up to 53.6 µM), for the others: at the highest dose activity change, negative = inhibition, hits mostly inhibitors. hit rate 5.4% among 310,000; also: potency is read from the fitted curve at half-maximal effect; % is scaled to controls: 0 for no effect and ±100 for the full control effect; nearly all actives have a fitted effect of over 60% in size
Target sequence (P51450 whole entry, looked up, the tested form may be a part): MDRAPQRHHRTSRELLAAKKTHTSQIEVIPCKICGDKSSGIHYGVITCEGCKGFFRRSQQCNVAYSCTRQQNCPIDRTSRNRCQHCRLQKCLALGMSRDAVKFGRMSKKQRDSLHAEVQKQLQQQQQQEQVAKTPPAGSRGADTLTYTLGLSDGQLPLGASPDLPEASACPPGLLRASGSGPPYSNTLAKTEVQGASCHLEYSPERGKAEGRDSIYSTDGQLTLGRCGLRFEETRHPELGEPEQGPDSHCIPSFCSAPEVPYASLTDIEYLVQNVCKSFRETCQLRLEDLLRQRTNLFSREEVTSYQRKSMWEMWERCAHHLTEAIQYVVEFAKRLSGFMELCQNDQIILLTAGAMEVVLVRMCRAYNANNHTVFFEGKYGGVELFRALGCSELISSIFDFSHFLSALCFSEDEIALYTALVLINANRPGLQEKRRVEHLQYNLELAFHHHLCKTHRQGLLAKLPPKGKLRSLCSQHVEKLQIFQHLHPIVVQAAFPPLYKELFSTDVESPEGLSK
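Schneider cells (Drosophila), stable Gal4 DBD–ROR gamma + UAS-luc; 1 hr cmpd preincubation; Cu2+ induction 700 uM final; 20 hr ambient; luminescence.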
ELG1 DNA repair = ELG1-dependent DNA repair inhibition. HEK293T ELG1-luciferase reporter, luminescence, 16 h; DNA damage induced by 5-fluorouridine. Potency, µM (series often up to 46.1 µM), without a hit: at the highest dose activity change, negative = inhibition, most hits filed as inhibitors. hit rate 2.3% among 330,000; also: potency is read from the fitted curve at half-maximal effect; % is scaled to controls: 0 for no effect and ±100 for the full control effect; nearly all actives have a fitted effect of over 55% in size
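Quantitative HTS, concentration-response format. 2,000 cells/well co-treated with 5-fluorouridine and compound, 16 hr in 5% CO2 at 37 °C; ONE-Glo luminescence read after 30 min.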
VP16 counter = inhibits Gal4-VP16 luciferase reporter, ROR gamma counter-screen; Drosophila S2 Gal4-VP16 UAS-luciferase, luminescence, 20 h; Potency, µM (doses to about 53.6 µM), inactives show at the top dose activity, negative = inhibition, most hits filed as inhibitors; hit rate 3.5% among 310,000;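 also: Gal4-VP16 expression switched on by copper sulfate through the metallothionein promoter; potency is read from the fitted curve at half-maximal effect; % is scaled to controls: 0 for no effect and ±100 for the full control effect; nearly all actives have a fitted effect of over 50% in size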
p53 reactivation = re-activators of mutant p53. H1299 p53-A138V BP100-luciferase reporter, luminescence, 24 h. AID 504706. Potency, µM (series often up to 92.2 µM), without a hit: at the highest dose activity change, positive = activation, usual class: activators. hit rate 0.063% among 320,000; also: potency is read from the fitted curve at half-maximal effect; % of control where 0% means no effect; nearly all actives have a fitted effect of over 45% in size
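H1299 (p53-null), stable ts p53-A138V + BP100-Luc; 1000 cells/well, Opti-MEM/10% FBS; cpd 4 pt, 1:5; 24 h, 37 deg C, 5% CO2; detection reagent 10 min RT; luminescence.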
Giardia kill = Giardia lamblia killing; Giardia lamblia trophozoite viability; activity change, % at 7.66 µM, hits read low; hit rate 0.15% among 340,000; in the data active = activity change below about -80%; inconclusive = between about -30% and that limit;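 also: parasites exposed to compound for two days anaerobically before the ATP read; % is scaled to controls: 0 for no effect and ±100 for the full control effect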
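Each well holds 100 Giardia trophozoites and compound. After two days (48 hrs) at 37 deg C in anaerobic conditions, ATP is quantified by luminescence.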
BRCA1 expr act = activators of BRCA1 expression. AID 624202. MCF7-BRCA1-FFLuc reporter, luminescence, 48 h; response scale: scaled: vehicle 0%, 10 µM genistein 100%. hit rate 1.1% among 380,000. Potency, µM (titrated, usually from 46.1 µM), inactives show at the top dose activation, actives largely listed as activators; also: potency is read from the fitted curve at half-maximal effect; nearly all actives have a fitted effect of over 80% in size
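MCF7-BRCA1-FFLuc cells, 2000/well in phenol-red-free MEM, attached 2 h then treated 48 h at 37 C. Luciferase luminescence read 15 min after reagent; normalized to genistein maximum activation (10microM) and DMSO, concentration-response fitted.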
* = called active by the depositor; ? = inconclusive; · = not tested or not shown; [ ] = dose if it differs, or a comment. Unless noted, calls follow the shape of the dose curve; as a rule, active = well fitted curve in the direction sought with a large enough effect; inconclusive = small, poorly fitted or top-dose-only effect, or another doubt; inactive = no such curve, though single readings can be large; an effect the other way counts as inactive or inconclusive.

SMILES	RORgamma inh	ELG1 DNA repair	VP16 counter	p53 reactivation	Giardia kill	BRCA1 expr act
CC1Cc2ccccc2N1C(=O)COC(=O)c1ccc(Cl)nc1 (configuration not stated)	-8%	4%	-10%	1%	7	-6%
Cc1cccc(-n2c(SCC(=O)N3CC(=O)Nc4ccccc43)nc3ccccc3c2=O)c1	12%	?	-6%	-8%	-1	-51%
Cc1cccc(N=Nc2c(C)nn(-c3ccccc3)c2N)c1C	2.5µM*	?	?	21%	10	-28%
COc1ccc(Cl)cc1NC(=O)CN(C)C1CCCCC1	-3%	-4%	-9%	5%	14	-40%
S=C1NCN(Cc2cccnc2)CN1c1cccc(Cl)c1	-12%	-15%	3%	-1%	5	-34%
CN(C)/C=C/C(=O)c1cnc(-c2ccccc2Cl)s1	-11%	?	1%	9%	-9	6.3µM*
Cc1cccc(OCC(=O)Nc2ccc3c4c(cccc24)CC3)c1C	-4%	?	-29%	4%	0	-1%
CCOc1ccc(CCNC(=O)c2sc3nc4n(c(=O)c3c2C)CCC4)cc1OCC	18%	6.5µM*	-2%	-8%	7	-4%
O=C(NC(=S)Nc1ccc(N2CCN(C(=O)c3ccccc3)CC2)cc1)c1cccs1	5.6µM*	13µM*	?	-4%	-11	-67%
COc1ccccc1C1C(C(C)=O)=C(C)N=c2s/c(=C\c3cc(OC)c(OC)c(OC)c3)c(=O)n21 (configuration not stated)	9%	23µM*	-3%	10%	16	-77%
COCCCNC(=S)N/N=C/c1ccc(OC)cc1	5.6µM*	0%	?	1%	2	7%
C=CCN1C(=O)c2ccc(C(=O)N(CC(C)C)c3c(N)n(CCCC)c(=O)[nH]c3=O)cc2C1=O	·	?	·	0%	14	-6%
CSC(=NC#N)N1CCN(c2ccccc2)CC1	-32%	?	?	12%	8	0%
Nc1nc2ccccc2n1C(=O)c1ccco1	11µM*	?	?	?	8	?
COCCCNC(=S)N/N=C/c1ccc(O)cc1O	-37%	-26%	-26%	4%	-4	3%
COc1ccc(Nc2nc(CN3CCOCC3)nc3sc4c(c23)CCC(C)C4)cc1OC (configuration not stated)	-4%	6.5µM*	-8%	-15%	·	·
Cc1ccc(-c2cc(C(F)F)n3ncc(C(=O)N4CCc5ccccc54)c3n2)cc1	0%	21µM*	0%	13%	-12	-55%
O=C(NCC12CC3CC(CC(C3)C1)C2)c1nn2c(c1Cl)NC(c1ccco1)CC2C(F)(F)F (configuration not stated)	?	?	14µM*	-14%	8	-12%
Cc1nc(Cl)c(S(N)(=O)=O)c(C)c1Cl	-4%	-12%	4%	-2%	14	-6%
COc1cccc(OC)c1C(=O)NC(=S)Nc1cc(-c2nc3ccccc3[nH]2)ccc1Cl	37%	8.2µM*	2%	?	15	25%
CC(C)(C)C(=O)Nc1nnc(SCc2ccc(F)cc2)s1	?	?	-2%	8%	-2	11%[1.84 µM]
COc1ccc(N2CCCn3c2nc2c3c(=O)n(Cc3ccccc3F)c(=O)n2C)cc1	27%	-1%	-11%	-33%	·	·
O=C(NC(=S)Nc1ccccc1O)c1ccccc1Cl	7.1µM*	?	?	?	-12	-6%
CCOC(=O)C(C)Sc1nc2ccccc2c(=O)n1CC (configuration not stated)	-6%	4%	14%	-2%	-17	-18%
CCC(C)NC(=S)N(CCc1ccccc1)Cc1cc2cc(OC)c(OC)cc2[nH]c1=O (configuration not stated)	-45%	6.5µM*	?	-17%	-11	-65%
SMILES	RORgamma inh	ELG1 DNA repair	VP16 counter	p53 reactivation	Giardia kill	BRCA1 expr act
CC(=O)Nc1ccc(OCc2cccc([N+](=O)[O-])c2)cc1	?	?	?	4%	5	?
CC12CC3CC(C)(C1)CC(CN1CCOCC1)(C3)C2	1%	14%	0%	-14%	0	-19%
CCN(CC)C(=O)c1[nH]cnc1C(=O)N[C@@H](CCCCNC(=O)OC(C)(C)C)C(=O)OC(C)(C)C	-26%	-1%	4%	-3%	-8	0%
CCOC(=O)c1cnc(SCC(=O)c2ccc(Cl)cc2)nc1N	?	?	11%	12%	-10	48%
Fc1ccc(-[n+]2nc(Nc3ccccc3)sc2-c2cccc(Cl)c2Cl)cc1	8.9µM*	-15%	?	9%	-18	0%
COc1cccc(CS(=O)(=O)c2nnnn2-c2ccccc2)c1	7.1µM*	·	-28%	·	·	·
O=C1OCCN1/N=C/c1ccc([N+](=O)[O-])o1	?	18%	·	·	-92*	-31%
CNC(=O)c1ccsc1NC(=O)c1ccc(S(=O)(=O)N2CCCc3ccccc32)cc1	?	?	-11%	-3%	33	-65%
Cn1c(Cn2nnc(-c3ccccc3)n2)nnc1SCc1ccccc1Cl	6%	3%	11µM*	-9%	5	-27%
CN(Cc1ccccc1)c1cc2c(c3c1ccn3C)C1CCC2C1 (configuration not stated)	·	·	·	·	·	-6%
N#Cc1ccccc1NC(=O)CN1CCN(c2ccccn2)CC1	0%	-1%	1%	-4%	-8	0%
Cc1cc([N+](=O)[O-])c(C)cc1-c1ccc(/C=N/NC(=O)c2cccnc2)o1	8.9µM*	-16%	?	3%	-14	-12%
C/C(=N\OCC(=O)Nc1ccccc1C(C)(C)C)c1ccc2c(c1)OCCO2	-12%	-17%	3%	3%	-16	-24%
Cc1ccc(NC(=O)CN2C(=O)NC(C)(c3ccc(Cl)cc3)C2=O)cc1 (configuration not stated)	40%	-14%	-8%	-3%	-8	-20%
COc1cc(-c2nnc(SCC(=O)N(Cc3ccccc3)C(C)(C)C)o2)cc(OC)c1OC	-22%	21µM*	-1%	2%	-1	-77%
CC(C)CNC(=S)N1CCC(Cc2ccccc2)CC1	10µM*	-15%	?	-7%	0	-22%
Cc1onc(-c2ccccc2Cl)c1C(=O)NNC(=O)c1ccc(F)cc1	-10%	0%	-7%	-1%	?	-5%
CC(C(=O)NCc1ccccn1)N1C(=O)c2ccccc2C1=O (configuration not stated)	1%	10%	-4%	-1%	-10	2%
CCCNC(=O)c1cccc(Cn2nc(C)c(Br)c2C)c1	21%	?	-1%	-3%	3	-25%
